# In the library only some 8% were active in any assay of this set; here they are far more common.
# LASV entry inh: qHTS for Inhibitors of binding or entry into cells for Lassa Virus. Lassa virus pseudotyped entry inhibition, cell-based qHTS. actives 4.1% (n = 18,000). Potency, µM (series often up to 49.2 µM), without a hit: top-dose activity change, negative = inhibition, actives largely listed as inhibitors
# MARV entry inh: qHTS for Inhibitors of binding or entry into cells for Marburg Virus | Marburg virus pseudotype entry/binding inhibition, cell-based | Potency, µM (highest dose often 49.2 µM), for inactives: at the top dose activity change, negative = inhibition, actives largely listed as inhibitors | actives 6.5% (n = 18,000)
# Numbers without * were called inactive; ? = inconclusive; nt = no result given; ! = a repeat was not active; [ ] = remark or other dose. Calls come from the whole dose curve; tested in HEK293 cells. % is set by controls: 0 for no effect and ±100 for the full control effect; potency is the fitted concentration of half-maximal effect.
SMILES,LASV entry inh,MARV entry inh
COC(=O)C1(C(=O)OC)C/C=C\Cc2ccccc2[C@@H]1C[N+](=O)[O-],0.25µM*!,-4%
CCCCC1C(=O)N(c2ccccc2)N(c2ccc(O)cc2)C1=O (stereo unspecified),?,48%[17.8 µM]
OC[C@@H](O)[C@@H](O)CCc1ccccc1,4%,-20%
Cc1cc2c(OCC(CNC(C)(C)C)OC(=O)c3ccccc3)cccc2[nH]1 (stereo unspecified),-21%,35µM*
CN1CCN(C2=Nc3cc(F)ccc3Cc3ccccc32)CC1,-10%,?
COCCNc1nc(-c2ccccc2CN(C)C)nc2ccccc12,-24%,13µM*
Cc1ccccc1C(OCCN(C)C)c1ccccc1 (stereo unspecified),-24%,?
CC1(C)CN(Cc2ccccc2)C(=O)[C@@H]1CC(=O)Nc1ccc(Br)cc1,-10%,-28%
Cc1cccc2cc(CN(CC3CCCO3)C(=O)C3CC3)c(N(C)C)nc12 (stereo unspecified),-5%,-17%
CC(C)CCON=O,-6%,-23%
CCCCCCC(C)(C)c1cc(OC)c2c(c1)OC(C)(C)[C@@H]1CC=C(C)C[C@@H]21,-19%,5%
COC(=O)C1CCCCN1Cc1ccc2c(c1)CN(C(=O)c1csc(-c3cccs3)n1)CCO2 (stereo unspecified),-11%,?
O=C(NCc1ccncc1)c1cnn(-c2nccc(-c3cc4ccccc4o3)n2)c1C1CC1,-17%,-22%
CN(C)CCOc1ccccc1Cc1ccccc1,10%,?
Cc1c(C(=O)N(C)Cc2nccs2)sc2ncnc(NCC3CCCO3)c12 (stereo unspecified),9%,0%
COc1ccccc1CNc1ncncc1-c1ccccc1CN(C)C,-22%,?
CC(C)n1cnc2c(C(=O)N[C@H]3CN4CCC3CC4)cc(Cl)cc21,35µM*!,7.1µM*
CC(C)(C)c1ccc(S(=O)(=O)/C=C\C#N)cc1,35µM*,16µM*
CCC(C)CN1C(=O)NC(CCc2ccccc2)C(C(C)=O)=C1C (stereo unspecified),-10%[8.59 µM],?
C/C=C/c1ccc(O)c(OC)c1,-5%,7%
Oc1ccc2c3c1O[C@H]1c4[nH]c5c(c4C[C@@]4(O)[C@@H](C2)N(CC2CC2)CC[C@]314)C[C@@]1(O)[C@H]2Cc3ccc(O)c4c3[C@@]1(CCN2CC1CC1)[C@H]5O4,8%,-19%
CC(C)C[C@H]1C(=O)N2CCC[C@H]2[C@]2(O)O[C@](NC(=O)[C@@H]3C[C@@H]4c5cccc6[nH]cc(c56)C[C@H]4N(C)C3)(C(C)C)C(=O)N12,-15%,?
CC(=O)[O][Al][O]C(C)=O,-16%,21%
CC(=O)C1CC[C@H]2C3CC[C@@H]4CC(O)CC[C@@]4(C)C3CC[C@]12C (stereo partly specified),-11%,?
O=C(/C=C/c1ccc(O)cc1)c1ccc(O)cc1O,9%,22%
SMILES,LASV entry inh,MARV entry inh
COC(=O)C1=C(C)N(Cc2ccccc2)C(=NCCc2c[nH]c3ccccc23)NC1c1ccc(Br)cc1 (stereo unspecified),-14%[8.59 µM],?
CC(C)=CCn1cnc2c1c(=O)n(C)c(=O)n2C,-9%,-10%
CC(/C=C/C(=O)NO)=C\[C@@H](C)C(=O)c1ccc(N(C)C)cc1,?,-24%
Cc1ccccc1CNc1ncnc2c1ncn2[C@@H]1O[C@H](CO)[C@@H](O)[C@H]1O,-4%,25%
COC(=O)C[C@@](O)(CCC(C)(C)O)C(=O)O[C@@H]1C(OC)=C[C@]23CCCN2CCc2cc4c(cc2[C@@H]13)OCO4,0.11µM*,0.1µM*
COc1cccc(-c2ccc3ncnc(NC4CCNCC4)c3c2)c1,0%,?
CCN1C(=NCCc2ccccn2)NC(c2cccs2)C(C(=O)OC)=C1C (stereo unspecified),0%[8.59 µM],?
CS(=O)(=O)Nc1cccc(-c2ccc3c(NC(=O)C4CC4)n[nH]c3c2)c1,nt,3.5µM*
CN1CC[C@@]2(c3cccc(O)c3)Cc3nc4ccccc4cc3C[C@H]2C1,-4%,18µM*
COc1ccc(O)c(C(C)(C)C)c1,-9%,?
CCCCCc1ccc(C)cc1O,-6%,12%
O=C(Nc1ccc(C(=O)N2CCCCC2)cc1)c1ccccc1,32%,80%
Nc1ccn([C@@H]2O[C@H](CO)[C@@H](O)C2O)c(=O)n1 (stereo partly specified),7.1µM*,5µM*
O=C(NC1CCN(Cc2ccccc2)C1)c1cnn(-c2ncc3c(n2)-c2ccccc2CC3)c1C1CC1 (stereo unspecified),-15%,5µM*
O=c1cc(-c2ccccc2)oc2cc(O[C@@H]3O[C@H](CO)[C@@H](O)[C@H](O)[C@H]3O)c(O)c(O)c12,-22%,3.5µM*
COc1cc(-c2cc(C)c3c(OC)ccc(OC)c3n2)cc2c1OCCN(C(=O)CCn1ccc(C)n1)C2,-3%,-18%
CC(CCN1CCc2nc(-c3ccccc3)c(-c3ccccc3)cc2C1)=NO[C@H](C)CN1CCCCc2nc(C)c(C)cc21,7%[8.59 µM],25%[8.59 µM]
CCn1c(-c2nonc2N)nc2c(C#CC(C)(C)O)nc(OCCNC)cc21,nt,13µM*
COC(=O)N[C@@H](c1ccccc1)[C@]1(C(C)=O)CCCC1=O,10%[8.59 µM],-4%[8.59 µM]
OCCOCCN1CCN([C@@H](c2ccccc2)c2ccc(Cl)cc2)CC1,-11%[17.8 µM],?
Cc1ccc(NC(=O)c2ccoc2)cc1-c1ccc(C(=O)NCC2CC2)cc1,?,0%
CN1CCCCC1CCN1c2ccccc2Sc2ccc(S(C)=O)cc21 (stereo unspecified),?,8.9µM*!
c1ccc2nc(N3CCNCC3)ccc2c1,-10%,32µM*!
O=C(Nc1n[nH]c2nc(-c3ccco3)ccc12)C1CC1,nt,-14%

# Bioassay records from PubChem.
